# PubChem BioAssay AID1159580 (chemical genetic matrix, 2015)
# Out of some 5,500 compounds screened, about 2,000 (36%) were called active. Not shown: some 18% with an inconclusive outcome. Some of the results follow. A number with no mark means an inactive call. Cut-off read from the data, not from the text of the source: active = normalized growth mostly below about 0.91 (no sharp cut-off); inconclusive = no clear call, values can overlap the other calls; inactive = mostly above about 0.92.
# Assay: chemical genetic growth profiling, strain panel (AID 1159580);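 note: tested at 20 µM; growth read once vehicle control cultures reached saturation at 30 °C; 1 = growth at the plate median or of vehicle wells; lower values mean less growth of the strain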
# Conditions: growth OD
structure (smiles),measurement,setting,value
COc1ccc2cc1Oc1ccc(cc1)C[C@H]1c3cc(c(OC)cc3CCN1C)Oc1c(OC)c(OC)cc3c1[C@H](C2)N(C)CC3,normalized growth,"S. cerevisiae deletion strains, locus YKL009W, strain mrt4, active compounds read low",1.02
same,normalized growth,"S. cerevisiae deletion strains, locus YKL068W, active compounds read low",1.01
same,normalized growth,"S. cerevisiae deletion strains, locus YKL085W, strain MDH1 (second series), active compounds read low",1.01
same,normalized growth,"S. cerevisiae deletion strains, locus YKL085W, strain MDH1, active compounds read low",1.01
same,normalized growth,"S. cerevisiae deletion strains, locus YKL160W, strain elf1, active compounds read low",0.99
same,normalized growth,"S. cerevisiae deletion strains, locus YKL190W, strain CNB1, active compounds read low",1.01
same,normalized growth,"S. cerevisiae deletion strains, locus YKR001C, strain vps1, active compounds read low",0.973
same,normalized growth,"S. cerevisiae deletion strains, locus YKR026C, strain gcn3, active compounds read low",1
same,normalized growth,"S. cerevisiae deletion strains, locus YKR091W, strain srl3, active compounds read low",1
same,normalized growth,"S. cerevisiae deletion strains, locus YLL001W, strain dnm1, active compounds read low",0.986
same,normalized growth,"S. cerevisiae deletion strains, locus YLL026W, active compounds read low",1
same,normalized growth,"S. cerevisiae deletion strains, locus YLL041C, strain sdh2, active compounds read low",1
same,normalized growth,"S. cerevisiae deletion strains, locus YLR027C, strain aat2, active compounds read low",1.01
same,normalized growth,"S. cerevisiae deletion strains, locus YLR039C, strain RIC1, active compounds read low",0.94
same,normalized growth,"S. cerevisiae deletion strains, locus YLR058C, strain SHM2, active compounds read low",1.01
same,normalized growth,"S. cerevisiae deletion strains, locus YLR102C, strain apc9, active compounds read low",1.01
same,normalized growth,"S. cerevisiae deletion strains, locus YLR113W, strain HOG1, active compounds read low",1.07
same,normalized growth,"S. cerevisiae deletion strains, locus YLR221C, strain rsa3, active compounds read low",1.01
same,normalized growth,"S. cerevisiae deletion strains, locus YLR258W, strain gsy2, active compounds read low",1.01
same,normalized growth,"S. cerevisiae deletion strains, locus YLR262C, strain YPT6 (second series), active compounds read low",0.975
same,normalized growth,"S. cerevisiae deletion strains, locus YLR262C, strain YPT6, active compounds read low",0.993
same,normalized growth,"S. cerevisiae deletion strains, locus YLR268W, strain sec22, active compounds read low",1.01
same,normalized growth,"S. cerevisiae deletion strains, locus YLR320W, strain mms22, active compounds read low",0.987
same,normalized growth,"S. cerevisiae deletion strains, locus YLR330W, strain CHS5, active compounds read low",1.02
same,normalized growth,"S. cerevisiae deletion strains, locus YLR342W, strain FKS1 (second series), active compounds read low",0.885
same,normalized growth,"S. cerevisiae deletion strains, locus YLR342W, strain FKS1, active compounds read low",1.01
same,normalized growth,"S. cerevisiae deletion strains, locus YLR357W, strain rsc2, active compounds read low",0.977
same,normalized growth,"S. cerevisiae deletion strains, locus YLR370C, strain arc18, active compounds read low",0.914
same,normalized growth,"S. cerevisiae deletion strains, locus YLR371W, strain rom2, active compounds read low",1.01
same,normalized growth,"S. cerevisiae deletion strains, locus YLR384C, strain iki3, active compounds read low",1.01
same,normalized growth,"S. cerevisiae deletion strains, locus YLR418C, strain cdc73, active compounds read low",0.96
same,normalized growth,"S. cerevisiae deletion strains, locus YML016C, strain PPZ1, active compounds read low",1
same,normalized growth,"S. cerevisiae deletion strains, locus YML032C, strain rad52, active compounds read low",1.01
same,normalized growth,"S. cerevisiae deletion strains, locus YML120C, strain ndi1, active compounds read low",1.02
same,normalized growth,"S. cerevisiae deletion strains, locus YML124C, strain tub3, active compounds read low",1.02
same,normalized growth,"S. cerevisiae deletion strains, locus YMR058W, strain fet3, active compounds read low",1
same,normalized growth,"S. cerevisiae deletion strains, locus YMR078C, strain ctf18, active compounds read low",1.02
same,normalized growth,"S. cerevisiae deletion strains, locus YMR125W, strain sto1, active compounds read low",0.992
same,normalized growth,"S. cerevisiae deletion strains, locus YMR129W, active compounds read low",1.02
same,normalized growth,"S. cerevisiae deletion strains, locus YMR205C, strain PFK2, active compounds read low",0.963
same,normalized growth,"S. cerevisiae deletion strains, locus YMR223W, strain ubp8, active compounds read low",0.986
same,normalized growth,"S. cerevisiae deletion strains, locus YMR231W, strain pep5, active compounds read low",1.01
same,normalized growth,"S. cerevisiae deletion strains, locus YMR263W, strain SAP30, active compounds read low",1
same,normalized growth,"S. cerevisiae deletion strains, locus YMR307W, strain GAS1, active compounds read low",0.966
same,normalized growth,"S. cerevisiae deletion strains, locus YNL067W, strain RPL9B, active compounds read low",1.01
same,normalized growth,"S. cerevisiae deletion strains, locus YNL071W, strain lat1, active compounds read low",0.998
same,normalized growth,"S. cerevisiae deletion strains, locus YNL128W, strain TEP1, active compounds read low",1.01
same,normalized growth,"S. cerevisiae deletion strains, locus YNL153C, strain GIM3, active compounds read low",0.995
same,normalized growth,"S. cerevisiae deletion strains, locus YNL183C, strain NPR1, active compounds read low",0.999
same,normalized growth,"S. cerevisiae deletion strains, locus YNL209W, strain ssb2, active compounds read low",0.995
same,normalized growth,"S. cerevisiae deletion strains, locus YNL233W, strain BNI4, active compounds read low",0.995
same,normalized growth,"S. cerevisiae deletion strains, locus YNL248C, strain rpa49, active compounds read low",1.01
same,normalized growth,"S. cerevisiae deletion strains, locus YNL250W, strain rad50, active compounds read low",1.02
same,normalized growth,"S. cerevisiae deletion strains, locus YNL271C, strain bni1, active compounds read low",1.01
same,normalized growth,"S. cerevisiae deletion strains, locus YNL298W, strain CLA4, active compounds read low",1.01
same,normalized growth,"S. cerevisiae deletion strains, locus YNL307C, strain MCK1, active compounds read low",0.902 (active)
same,normalized growth,"S. cerevisiae deletion strains, locus YNL322C, strain KRE1 (second series), active compounds read low",1.01
same,normalized growth,"S. cerevisiae deletion strains, locus YNL322C, strain KRE1, active compounds read low",1.02
same,normalized growth,"S. cerevisiae deletion strains, locus YNR049C, strain mso1, active compounds read low",0.991
same,normalized growth,"S. cerevisiae deletion strains, locus YNR052C, strain pop2, active compounds read low",0.968
same,normalized growth,"S. cerevisiae deletion strains, locus YOL006C, strain TOP1, active compounds read low",0.632
same,normalized growth,"S. cerevisiae deletion strains, locus YOL012C, strain htz1",0.904
same,normalized growth,"S. cerevisiae deletion strains, locus YOL147C, strain pex11, active compounds read low",1.01
same,normalized growth,"S. cerevisiae deletion strains, locus YOR001W, strain rrp6, active compounds read low",1
same,normalized growth,"S. cerevisiae deletion strains, locus YOR061W, strain CKA2, active compounds read low",0.993
same,normalized growth,"S. cerevisiae deletion strains, locus YOR069W, strain VPS5, active compounds read low",1.01
same,normalized growth,"S. cerevisiae deletion strains, locus YOR070C, strain gyp1, active compounds read low",1
same,normalized growth,"S. cerevisiae deletion strains, locus YOR080W, strain dia2, active compounds read low",0.995
same,normalized growth,"S. cerevisiae deletion strains, locus YOR083W, strain WHI5, active compounds read low",0.968
same,normalized growth,"S. cerevisiae deletion strains, locus YOR106W, strain vam3, active compounds read low",0.961
same,normalized growth,"S. cerevisiae deletion strains, locus YOR136W, strain idh2, active compounds read low",0.999
same,normalized growth,"S. cerevisiae deletion strains, locus YOR144C, strain elg1, active compounds read low",1.01
same,normalized growth,"S. cerevisiae deletion strains, locus YOR184W, strain ser1, active compounds read low",1.02
same,normalized growth,"S. cerevisiae deletion strains, locus YOR231W, strain MKK1, active compounds read low",0.974
same,normalized growth,"S. cerevisiae deletion strains, locus YOR265W, strain rbl2, active compounds read low",0.984
same,normalized growth,"S. cerevisiae deletion strains, locus YOR270C, strain vph1, active compounds read low",0.723 (active)
same,normalized growth,"S. cerevisiae deletion strains, locus YOR290C, strain snf2, active compounds read low",0.937
same,normalized growth,"S. cerevisiae deletion strains, locus YOR316C, strain cot1, active compounds read low",1.01
same,normalized growth,"S. cerevisiae deletion strains, locus YPL051W, strain arl3, active compounds read low",0.982
same,normalized growth,"S. cerevisiae deletion strains, locus YPL055C, strain LGE1, active compounds read low",0.975
same,normalized growth,"S. cerevisiae deletion strains, locus YPL078C, strain atp4, active compounds read low",0.974
same,normalized growth,"S. cerevisiae deletion strains, locus YPL106C, strain sse1, active compounds read low",0.984
same,normalized growth,"S. cerevisiae deletion strains, locus YPL240C, strain hsp82, active compounds read low",1.01
same,normalized growth,"S. cerevisiae deletion strains, locus YPL241C, strain CIN2, active compounds read low",1
same,normalized growth,"S. cerevisiae deletion strains, locus YPL256C, strain CLN2, active compounds read low",1.02
same,normalized growth,"S. cerevisiae deletion strains, locus YPR119W, strain clb2, active compounds read low",1.01
same,normalized growth,"S. cerevisiae deletion strains, locus YPR141C, strain kar3, active compounds read low",1.02
same,normalized growth,"S. cerevisiae deletion strains, locus YPR163C, strain tif3, active compounds read low",0.987
same,normalized growth,"S. cerevisiae deletion strains, locus YPR167C, strain met16, active compounds read low",1.01
same,normalized growth,"S. cerevisiae deletion strains, strain wtn01, active compounds read low",1
same,normalized growth,"S. cerevisiae strains, strain wild type, active compounds read low",0.981
